Assay [1] can be described thus: compound effects on lung adenocarcinoma cell viability – A549, calcein-AM fluorescence, 48 h, basal, profiling panel (AID 1162). Further: test concentration not given here. The settings on record: higher = more signal.
Assay [2] in a line: compound effects on differentiated 3T3-L1 adipocyte viability – cell-based, 3T3-L1 adipocytes, calcein-AM fluorescence, 48 h, basal, profiling panel (AID 1163). Further: test concentration not given here. The settings on record: 3T3-L1 adipocytes viability, higher = more signal.
Assay [3] is described as follows: compound effects on hepatocellular carcinoma cell viability – HepG2, calcein-AM fluorescence, 48 h, basal, profiling panel (AID 1164). Further: test concentration not given here. The settings on record: higher = more signal.
Assay [4] can be described thus: compound effects on multiple myeloma cell viability – MM1S, calcein-AM fluorescence, 48 h, basal, profiling panel (AID 1165).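 Further: viability of MM1S multiple myeloma cells under basal unstimulated conditions; test concentration not given here.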 The settings on record: higher = more signal.
Assay [5] in a line: calcein-AM signal in unstimulated myeloma cells – cell-based, calcein-AM fluorescence, 48 h, PK04 Diversity Set, profiling panel (AID 1166).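 Further: cells grown under basal conditions without added stimulus; test concentration not given here.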 The settings on record: RPMI8226 myeloma viability, higher = more signal.
Assay [6] is described as follows: JC-1 mitochondrial signal, unstimulated HepG2 cells – cell-based, JC-1 fluorescence, 24 h, 100 nL compound, profiling panel (AID 1167). Further: test concentration not given here. The settings on record: HepG2 mitochondrial potential, higher = more signal.
Assay [7] can be described thus: JC-1 mitochondrial signal, unstimulated adipocytes – cell-based, JC-1 fluorescence, 3T3-L1 adipocytes, 24 h, 100 nL compound, profiling panel (AID 1168). Further: test concentration not given here. The settings on record: JC-1 mitochondrial fluorescence, higher = more signal, called active from +8 up or from −8 down.
Assay [8] in a line: JC-1 mitochondrial signal, unstimulated myeloma cells – cell-based, JC-1 fluorescence, RPMI8226, 24 h, 100 nL compound, profiling panel (AID 1169). Further: test concentration not given here. The settings on record: JC-1 mitochondrial potential fluorescence, higher = more signal.
The nature of assay [9]: JC-1 mitochondrial signal, unstimulated MM1S myeloma – cell-based, JC-1 fluorescence, 24 h, 100 nL compound, profiling panel (AID 1170). Further: test concentration not given here. The settings on record: MM1S mitochondrial potential, higher = more signal.
A short description of assay [10]: resazurin metabolic signal in A549 cells – cell-based, resazurin fluorescence, 24 h, PK04 Diversity Set, profiling panel (AID 1171). Further: test concentration not given here. The settings on record: A549 viability, higher = more signal, called active from +8 up or from −8 down. On the technique in general: The colour change of resazurin is a common sign of viable cells or microbes.
The nature of assay [11]: resazurin metabolic signal in HepG2 cells – cell-based, resazurin fluorescence, 24 h, PK04 Diversity Set, profiling panel (AID 1172). Further: test concentration not given here. The settings on record: HepG2 viability, higher = more signal.
A short description of assay [12]: budding yeast growth changes without added modifier – OD600, strain BY4716, 24 h, basal condition, primary screen (AID 1173). The settings on record: S. cerevisiae BY4716 growth, OD600, 24 h; higher = more signal, called active from +8 up or from −8 down.
The nature of assay [13]: viability profiling in MM1S myeloma cells – cell-based, resazurin fluorescence, basal, 24 h, PK04 Diversity Set, profiling panel (AID 1174). Further: test concentration not given here. The settings on record: higher = more signal, called active from +8 up or from −8 down.
Assay [14] concerns the target Dihydroorotate dehydrogenase (quinone), mitochondrial (Plasmodium falciparum (isolate 3D7)) (UniProt Q08210). In words: inhibition of P. falciparum DHODH – biochemical, C-terminal His tag, absorbance 600 nm, primary screen (AID 1175).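 Further: recombinant parasite enzyme with a five histidine tag at its C terminus; test concentration not given here.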 The settings on record: PfDHODH enzyme, DCIP absorbance 600 nm; higher = more signal, called active from +8 up or from −8 down.
Assay [15] in a line: growth modulation of vineyard yeast isolate – strain RM11-1a, OD600, basal, 24 h, primary screen (AID 1177).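 Further: cultures grown under basal conditions with no added stressor; test concentration not given here.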 The settings on record: S. cerevisiae RM11-1a growth, OD600, 24 h; higher = more signal, called active from +8 up or from −8 down.
A short description of assay [16]: growth of efflux-deficient E. coli DRC39 – strain DRC39, OD650, 24 h, E. coli filamentation inducers, primary screen (AID 1178).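 Further: growth measured as culture turbidity by optical density at 650 nm; test concentration not given here.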 The settings on record: E. coli DRC39 acrAB, higher = more signal, called active from +8 up or from −8 down.
A short description of assay [17]: growth of efflux-deficient E. coli DRC39 – strain DRC39, OD650, 48 h, E. coli filamentation inducers, primary screen (AID 1179).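 Further: screen aims at cell division blockers that make cells filament.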 The settings on record: E. coli DRC39 delta-acrAB growth, higher = more signal, called active from +8 up or from −8 down.
The nature of assay [18]: viability profiling in RPMI8226 myeloma cells – cell-based, resazurin fluorescence, basal, 24 h, PK04 Diversity Set, profiling panel (AID 1180).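 Further: RPMI8826 multiple myeloma cell line at 5000 cells per well; test concentration not given here.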 The settings on record: higher = more signal.
The target in assay [19] is E3 ubiquitin-protein ligase XIAP (Homo sapiens) (UniProt P98170). The experiment in a line: small molecules binding XIAP protein – biophysical, small-molecule microarray, fluorescence 635 nm, primary screen (AID 1181).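 Further: score merges 667 nm emission and signal to noise over triplicate slides.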 The settings on record: higher = more signal.

The source made the active and inactive calls.

Chain of E3 ubiquitin-protein ligase XIAP (Homo sapiens) (P98170 whole entry, looked up): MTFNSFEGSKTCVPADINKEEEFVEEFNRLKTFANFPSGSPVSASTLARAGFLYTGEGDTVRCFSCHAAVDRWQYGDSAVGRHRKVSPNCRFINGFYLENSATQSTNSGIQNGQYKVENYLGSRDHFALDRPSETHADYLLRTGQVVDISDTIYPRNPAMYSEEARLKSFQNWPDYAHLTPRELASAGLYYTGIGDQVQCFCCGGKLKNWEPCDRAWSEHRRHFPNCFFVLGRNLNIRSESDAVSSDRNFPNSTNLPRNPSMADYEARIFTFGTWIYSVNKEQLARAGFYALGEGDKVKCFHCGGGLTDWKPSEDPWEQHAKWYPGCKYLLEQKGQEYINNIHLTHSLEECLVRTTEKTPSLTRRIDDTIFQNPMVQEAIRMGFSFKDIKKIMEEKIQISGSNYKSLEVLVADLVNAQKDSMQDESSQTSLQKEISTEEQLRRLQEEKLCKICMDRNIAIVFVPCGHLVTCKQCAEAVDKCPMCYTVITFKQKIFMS
Chain of Dihydroorotate dehydrogenase (quinone), mitochondrial (Plasmodium falciparum (isolate 3D7)) (Q08210 whole entry, looked up): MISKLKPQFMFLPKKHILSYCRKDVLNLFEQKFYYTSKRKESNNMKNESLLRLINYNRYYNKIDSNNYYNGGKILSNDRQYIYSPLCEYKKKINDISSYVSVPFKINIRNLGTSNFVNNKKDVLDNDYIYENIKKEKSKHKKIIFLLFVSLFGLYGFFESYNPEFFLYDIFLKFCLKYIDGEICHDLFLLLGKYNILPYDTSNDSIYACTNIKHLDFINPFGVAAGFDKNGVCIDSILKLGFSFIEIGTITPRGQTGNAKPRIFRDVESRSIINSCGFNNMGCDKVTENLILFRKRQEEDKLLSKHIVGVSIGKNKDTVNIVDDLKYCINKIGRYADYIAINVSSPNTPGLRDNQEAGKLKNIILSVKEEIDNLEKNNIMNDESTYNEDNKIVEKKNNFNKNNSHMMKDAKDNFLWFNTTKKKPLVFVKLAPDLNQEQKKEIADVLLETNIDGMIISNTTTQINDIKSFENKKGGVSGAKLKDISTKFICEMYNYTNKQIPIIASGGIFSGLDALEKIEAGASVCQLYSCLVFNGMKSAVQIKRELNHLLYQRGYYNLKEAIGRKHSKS

For `CCCC/C=C/[C@H]([C@@H](O)Cc1ccccc1)N(CC#Cc1ccccc1)Cc1ccccc1Br`, the z-score is 1.44 in assay [1]; -0.0982 in assay [2]; 0.632 in assay [3]; 0.558 in assay [4]; 0.0649 in assay [5]; 0.427 in [6]. The z-score in assay [7] is 0.519 (inactive); in assay [8], -0.462; in assay [9] it was -0.435; in assay [10] it was 2.84 (inactive); in assay [11], 1.65; in assay [12], -1.44 (inactive). For the same compound, the z-score is 0.579 (inactive) in assay [13]; 0.994 (inactive) in [15]; 2.75 (inactive) in assay [16]; 1.19 (inactive) in assay [17]; 0.788 in [18]. The composite z-score was 0.197 (inactive) in [14] and -0.039 in assay [19].

For the compound `C=C(COC)/C(=C/C[C@@H](OC(=O)c1ccncc1)c1ccc(OCCO)cc1)c1cc(C(=O)OC)ccc1OC`, the z-score was 1.13 in assay [1]; 1.51 in assay [2]; 0.183 in [3]; -0.312 in [4]; 0.93 in assay [5]; 2.48 in assay [6]. In addition, the z-score in assay [7] was 1.79 (inactive); in assay [8], 0.116; in assay [9] it was 0.487; in assay [10], 1.6 (inactive); in assay [11] it was 0.789; in assay [12], -2.19 (inactive). Besides, the z-score is 1.36 (inactive) in assay [13]; -2.6 (inactive) in [15]; 2.65 (inactive) in [16]; 1.79 (inactive) in [17]; 1.16 in [18]. Further, the values for the composite z-score in assay [14] and in assay [19] were -1.32 (inactive) and -0.103, respectively.

Consider `CCCNC(=O)[C@@]1(Sc2ccc(C)cc2)CC(=O)N(Cc2ccccc2Cl)[C@@H]1c1ccc(CO)cc1`, for which the z-score in [1] is 0.648; in assay [2], 2.79; in assay [3], -0.597; in assay [4], 0.189; in assay [5], 0.154; in assay [6], 0.00317. Further, the z-score was 0.0754 (inactive) in assay [7]; 0.653 in [8]; 0.368 in assay [9]; 0.644 (inactive) in [10]; -0.48 in assay [11]; -0.573 (inactive) in [12]. Also, the z-score was 1.12 (inactive) in assay [13]; -2.58 (inactive) in [15]; 1.23 (inactive) in assay [16]; 0.337 (inactive) in [17]; 1.13 in assay [18]. In addition, the composite z-score is -3.67 (inactive) in assay [14] and 0.105 in assay [19].

On to `C[N+](C)(C)CCCC[C@@H]1NC(=O)[C@H]2C[C@@H](C(=O)NCc3ccc(F)cc3)[C@@H](c3cccc(OCCO)c3)N2C1=O`, for which the z-score in assay [1] was 0.191; in [2], 1.01; in assay [3], -0.676; in [4], -1.04; in [5] it was 0.366; in assay [6] it was 1.79. Moreover, the z-score in [7] was 1.06 (inactive); in [8], -0.397; in [9], 0.392; in assay [10] it was 0.656 (inactive); in assay [11], 0.523; in assay [12], -1.84 (inactive). Also, the z-score in assay [13] was 1.33 (inactive); in assay [15], -1.62 (inactive); in [16], 0.765 (inactive); in assay [17], 0.604 (inactive); in assay [18], -0.0523. The results for the composite z-score in assay [14] and in [19] were -0.347 (inactive) and 0.245, respectively.

In the case of `C=CCC(OC(C)=O)[C@@H]1[C@@H](N(Cc2cc3ccccc3o2)C(=O)c2ccc(C)cc2)c2cc(OCCCO)ccc2N1C(=O)c1ccc2ccccc2n1` (stereo partly specified), the z-score in [1] is 2.73; in [2] it was 0.362; in assay [3], 1.54; in [4] it was 0.906; in assay [5], 1.09; in [6], 2.46. The z-score is 1.5 (inactive) in assay [7]; 0.648 in assay [8]; 1.19 in [9]; 1.66 (inactive) in assay [10]; 1.8 in assay [11]; -0.934 (inactive) in [12]. The z-score was 1.37 (inactive) in assay [13]; -0.0157 (inactive) in assay [15]; 1.74 (inactive) in assay [16]; 1.42 (inactive) in [17]; 0.585 in assay [18]. Besides, the figures for the composite z-score in [14] and in assay [19] were 0.309 (inactive) and 0.437, respectively.

Turning to `CC(C)(C)OC(=O)CC[C@]1(C(=O)NCCN2CCOCC2)N=C(c2ccc(OCCCO)cc2)O[C@H]1c1ccccc1CN=[N+]=[N-]`, the z-score is 0.327 in [1]; 1.13 in assay [2]; 0.0133 in [3]; 1.31 in assay [4]; -0.722 in [5]; -0.131 in [6]. In addition, the z-score in assay [7] is 0.289 (inactive); in [8] it was -0.0354; in [9], 0.671; in assay [10], 0.619 (inactive); in assay [11], -0.0646; in assay [12], -1.56 (inactive). The z-score in [13] was 1.07 (inactive); in assay [15] it was -1.36 (inactive); in [16], 1.16 (inactive); in assay [17], 0.277 (inactive); in assay [18], 1.38. Also, the composite z-score is -0.114 (inactive) in assay [14] and 0.564 in assay [19].

Turning to `C[C@@H]1CC[C@H]2C(=O)N3CCC[C@H]3C(=O)N2[C@H]1c1ccc(Br)cc1`, the z-score is 1.09 in assay [1]; -0.0296 in assay [2]; 0.0327 in [3]; 0.517 in assay [4]; 0.0262 in assay [5]; 0.412 in assay [6]. Further, the z-score is 1.02 (inactive) in assay [7]; -0.167 in assay [8]; 0.324 in assay [9]; 0.673 (inactive) in assay [10]; 1.55 in [11]; -0.654 (inactive) in assay [12]. Also, the z-score in [13] was 0.864 (inactive); in assay [15] it was 0.393 (inactive); in assay [16], 0.898 (inactive); in [17], 0.8 (inactive); in assay [18] it was 0.506. For the same compound, the composite z-score in assay [14] was 0.238 (inactive); in assay [19] it was -0.193.

Regarding `CO[C@H]1COC(=O)[C@@H](C)NC(=O)CC=C[C@@H](C)[C@H](OC)COC(=O)CC=C[C@@H]1C`, the z-score is 0.606 in [1]; 0.518 in assay [2]; 0.468 in assay [3]; 0.377 in assay [4]; 0.771 in assay [5]; 1.44 in [6]. The z-score is 1.86 (inactive) in assay [7]; -0.0629 in assay [8]; 1.06 in assay [9]; 0.775 (inactive) in assay [10]; 1.16 in assay [11]; -2.42 (inactive) in assay [12]. Also, the z-score in assay [13] was 0.563 (inactive); in [15], -2.65 (inactive); in assay [16], 1.03 (inactive); in assay [17] it was 0.505 (inactive); in assay [18], 0.477. Further, the composite z-score in assay [14] is -0.336 (inactive); in assay [19], -0.271.

`[N-]=[N+]=NCc1ccccc1C[C@]1(C(N)=O)N=C(c2ccc(OCCCO)cc2)O[C@H]1c1ccccc1CN=[N+]=[N-]`: the z-score in assay [1] was -0.633; in assay [2] it was 1.76; in [3], -1.35; in assay [4], -2.19; in assay [5] it was -3.71; in assay [6] it was 1.89. Also, the z-score in assay [7] is 0.575 (inactive); in [8] it was -0.937; in assay [9] it was -0.621; in [10] it was -1.97 (inactive); in [11], -0.668; in assay [12] it was -3.26 (inactive). For the same compound, the z-score in assay [13] was -1.04 (inactive); in [15], -3.31 (inactive); in assay [16], 2.63 (inactive); in [17], 0.258 (inactive); in assay [18], -1.46. Also, the composite z-score is -2.42 (inactive) in [14] and 0.0685 in assay [19].

(Values after PubChem BioAssay.)
